# In PubChem BioAssay (NCI):
# The panel holds about 83,000 compounds, 20% with a hit somewhere; the sample as a whole holds those more often.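 For each line, cells grew in 96-well plates with the test compound present at a single concentration for 48 hours.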 A number with no mark means an inactive call. Calls of active or inactive are those of the source. Rule for the calls: active = growth percent below 10; inactive = the rest.
# Tested on: MDA-MB-468 breast
# Experiment: NCI-60 one-dose screen, 48 h (100 = growth as untreated, 0 = no growth, -100 = all killed)
# Conditions: 10 µM unless noted
row,Compound,growth
1,CC(=O)Nc1cc2c(cc1Cl)Cc1cc(Cl)ccc1-2,-50.2% (active)
2,Cn1cc(-c2csc(-c3cccc(F)c3)n2)c2cccnc21,-49.6% [100 µM] (active)
3,Cc1ccc(S(=O)(=O)N2CCc3ccc(O)c4c3C2Cc2cc(Cl)ccc2-4)cc1 (stereo not given),53.9%
4,Clc1ccc(-c2noc(/C=C\c3ccccc3)n2)cc1,97.7%
5,CC1(C(N)=O)CCC(C(=O)O)C1(C)C (stereo not given),99.2%
6,C=C1C(=O)O[C@H]2[C@H]1CC/C(COC(=O)N[C@H]1C[C@H](O[C@H]3C[C@](O)(C(=O)CO)Cc4c(O)c5c(c(O)c43)C(=O)c3c(OC)cccc3C5=O)O[C@@H](C)[C@H]1O)=C\CC[C@@]1(C)O[C@@H]21,-55.9% (active)
7,OCCNc1nc(NCCO)nc(Nc2ccc(C3=NN(c4cc(Cl)cc(Cl)c4)C(c4ccc(Cl)cc4)C3)cc2)n1 (stereo not given),-5.79% (active)
8,CC[N+](C)(CC)CCCC(C)Nc1ccnc2cc(Cl)ccc12 (stereo not given),119%
9,CN1CCN(c2ccc(Nc3nc(NCCCNS(=O)(=O)c4ccc(F)cc4)c4sccc4n3)cc2)CC1,25.9%
10,O=C1Nc2ccccc2/C1=C/c1nc2ccccc2c(=O)[nH]1,93%
11,COc1ccc(C2=C(c3cccc(OC)c3)C(=O)c3ccc(C)nc3C2=O)cc1,-60.8% (active)
12,COC(=O)CNC(=O)c1ccc(NC(=O)c2[nH]c(C)c(Cl)c2Cl)c(O[C@H]2CCNC2)c1,112%
13,O=C(N=Nc1c(Cl)c(O)c2ccccc2c1O)C(=O)Nc1cccc(C(F)(F)F)c1,80.8%
14,C#CCOC(=O)C(N)CSSCC(N)C(=O)O (stereo not given),109%
15,Cn1nc(C(F)(F)F)c(-c2cc(C(F)(F)F)cc(C(F)(F)F)c2)c1-c1ccc(OCc2ccc(Cl)cc2)cc1O,-5% (active)
16,CN1CCN(c2ccc(C(=O)Nc3n[nH]c4ccc(Cc5cc(F)cc(F)c5)cc34)c(NC3CCOCC3)c2)CC1,-72.3% (active)
17,COC(=O)[C@]1(C(C)C)N[C@H](c2cn(-c3ccccc3)nc2-c2ccccc2)[C@@H]2C(=O)N(c3ccc(Cl)cc3)C(=O)[C@@H]21,119%
18,COc1cc(-c2cc(-c3nc4ccc(Cl)cc4[nH]3)[nH]n2)cc(OC)c1OC,35.9%
19,CCCCC/C=C/C(C)=C/C1CC(C)C/C=C/CCC(O)C(OC(N)=O)CCC(C)CC(O)C(C)C(=O)O1 (stereo not given),94.9%
20,Cn1c([N+](=O)[O-])cnc1/C=C1\Oc2ccccc2C1=O,28.3%

row,Compound,growth
1,CC1SC(c2c(Cl)cccc2Cl)N(NC(=O)c2[nH]c3ccc(F)cc3c2-c2ccccc2)C1=O (stereo not given),66.8%
2,COC(=O)/C(CCC=C(C)C)=C1\[C@@H](OC(C)=O)C[C@@]2(C)[C@H]1C[C@@H](O)[C@H]1[C@@]3(C)CC[C@H](NC(=O)c4cnccn4)[C@@H](C)[C@@H]3CC[C@@]12C,106%
3,CCCNNC(=O)/C=C/c1ccc(CNCCc2c(C)[nH]c3ccccc23)cc1,32.8% [2.5 µM]
4,N=c1c(C(=O)OCc2ccccc2)ncc(CCl)n1O,68.6%
5,Cc1nc2n(c(=O)c1CCN1CCC(c3noc4cc(F)ccc34)CC1)CCC[C@@H]2O,100%
6,CN(C)c1cccc2[nH]c(-c3[nH]ncc3Nc3ccnc(N)n3)nc12,-67.5% (active)
7,Nc1ncnc2c1ccn2-c1cccc(NC(=O)c2cccc(C(F)(F)F)c2)c1,31.3%
8,N#Cc1c(-c2cccs2)cc(-c2cnccn2)nc1SCC(=O)N/N=C/c1cccs1,64.6%
9,O=c1n(Cc2ccc3ccccc3c2)ccn1Cc1ccc2ccccc2c1,94.3%
10,COc1cc(OC)cc(C(=O)C[n+]2cccc3cc[nH]c32)c1,90.9%
11,Cn1ccnc1C(=O)/C=C/c1ccc(NC(=O)c2ccc(F)cc2)cc1,11.8%
12,Cc1ccc(Nc2nc(N)nc(Nc3ccc4ccccc4c3)n2)cc1,20.2%
13,O=C(N/N=C/c1ccccc1SSc1ccccc1/C=N/NC(=O)c1ccccc1)c1ccccc1,51.9%
14,CCCCCCCCCCCCCCCC1=NC(C)(C)CN1C(C)C,-58.8% (active)
15,ClC1c2ccccc2CCc2ccccc21,111%
16,COc1cc2c(cc1OC(C)=O)C(=O)CCCC2,76.8%
17,CCN1CCN(c2nc(C)cc(N(CCCNc3ccnc4cc(Cl)ccc34)Cc3ccco3)n2)CC1,84.2%
18,Nc1cc2c(cc1Br)-c1c(C(=O)O)cccc1C2O (stereo not given),74.6%
19,COc1ccc2c(c1)CCCC21C(=O)Nc2ccccc21 (stereo not given),103%
20,CC1(c2ccccc2)OC1C(=O)O (stereo not given),99.2%
